The entries come from a sample that favours hits as a whole.
Pf Dd2 inh – qHTS Primary assay for Inhibitors of Plasmodium falciparum Dd2 growth in vitro; Potency, µM (doses to about 28.9 µM), inactives show at the highest dose activity, negative = inhibition, most hits filed as inhibitors; P. falciparum Dd2 growth, SYBR Green, 72 h; AID 1347417, 2020; 120,000 compounds, 4.3% hits; active = well fitted inhibition curve with a large enough effect;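 note: plate controls were DMSO vehicle for no effect and reference drug for full effect; nearly all actives have a fitted effect of over 65% in size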
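Infected erythrocytes (Dd2, 0.3% parasitemia, 2.5% hematocrit final) are added to compound in RPMI-1640/Albumax II medium, grown 72 h at 37C in low oxygen, then lysed with saponin/Triton-X containing SYBR Green and read by fluorescence.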
Starred values were filed as active, the others as inactive; i = inactive; [ ] = remark or other dose. Potency is the fitted concentration of half-maximal effect.

SMILES	Pf Dd2 inh
Cc1ccc(CN2CCC3(CC2)CN[S+](=O)([O-])c2ccccc2N3)cc1	5µM*
C=CCOc1cccc(-c2nc(C(=O)Nc3ccc(F)cc3)cs2)c1	i
CC1(C)NC(=O)N(CC(=O)N[C@@H]2COCC[C@H]2Oc2ccc(C#N)cc2)C1=O	0%
COc1cc(CN2CCCC(COc3ccccc3C(=O)N3CCCC3)C2)ccc1O (centres undefined)	i
COc1ccc(C2(C(=O)N3CCCC(c4nc(-c5ccccc5)no4)CCNC(=O)CC3)CC2)cc1 (centres undefined)	7.9µM*
Cc1nn2c(c1-c1ccccc1Oc1ccccc1)N(Cc1ccccc1O)CCC2	0.56µM*
COc1ccc(/C=C/c2ccc3c(c2)C(=O)N2C[C@@H](NC(=O)c4cccn4C)C[C@H]2C(=O)N3)cc1	-4%
O=C(Cc1cccc(F)c1)NCc1nnc2cc(-c3nc(C4CC4)no3)ccn12	i
O=C(O)c1cccc(-c2n[nH]c3c2CC(=O)N(CCOc2ccccc2)C3)c1	-12%[44.1 µM]
CC1CCCCN1Cc1nnc2cc(-c3nc(-c4ccccc4)no3)ccn12 (centres undefined)	-18%
CCOc1ccc(C(=O)Nc2ccc(NC(=O)c3ccccc3)cc2)cc1Br	56%
C[C@@H]1CN(c2ccc3nnc(-c4ccccn4)n3n2)C[C@H](C)O1	21%[44.1 µM]
CC(C)(C)CC(=O)Nc1nc2c(s1)C[C@@H]1[C@](C)(CO)[C@H](O)CC[C@@]1(C)[C@@H]2CC(=O)NCc1ccccc1	i
CCCCN(CCCC)CCNC(=O)CN1C(=O)CSc2ccc(S(=O)(=O)N3CCCCC3)cc21	i
COc1ccc(-n2cc(CN3CCC(O)CC3)c(-c3cccc(F)c3)n2)cc1	13µM*
O=C1Nc2ccccc2C12CN(Cc1cncs1)C2	5%[44.1 µM]
O=C(NCCCN1CCCC1=O)c1cn2ccnc(-c3ccc(F)cc3)c2n1	-14%
COc1ccc(-c2cn3c(n2)CO[C@@H](CNS(C)(=O)=O)C3)cc1	i
CCNC(=O)c1ccc(-n2c(-c3ccccc3)cc3c2CCCCC3)cc1	-2%
O=C1CCN(Cc2ccc(F)cc2F)CCCOCCN1	12%
CC(=O)NC1(C)CCN(Cc2ccc(-c3ccc4ccccc4c3)cc2)C1 (centres undefined)	10µM*
O=C(CSc1nc2cc(C(=O)NC3CCCC3)ccc2c(=O)n1CC1CCCO1)c1cccc(Cl)c1 (centres undefined)	10µM*
CCOCC(=O)N1C[C@@H]2CCCN3CCC[C@@H]([C@H]23)[C@H]1CCCC(=O)Nc1ccccc1	-14%
COCCNC(=O)C1COC2(CCN(C(=O)c3ccc(OC)cc3)CC2)N1C(=O)c1ccccc1 (centres undefined)	26%
Cc1cccc(CN2C(=O)C3(CCOCC3)CC2c2nnnn2C(C)(C)C)c1 (centres undefined)	4%
SMILES	Pf Dd2 inh
Cc1ccc(-c2cn3c(n2)N(C(=O)Cn2ccnc2C)CCC3)cc1	10µM*
O=C(CCN1CCCC1=O)NC1CCCN(CCCc2ccccc2)C1 (centres undefined)	i
Cc1nc(-c2c3n(c(=O)n(CC(=O)Nc4cccc(C(F)(F)F)c4)c2=O)CCCC3)no1	-22%
Cc1cnc(CC2CCN(C(=O)C3CC3)C2)n1C1CC1 (centres undefined)	i
COc1cccc(C(=O)NC(C(=O)N2CCCCC2)C2CCN(C(=O)c3cccc(F)c3)CC2)c1 (centres undefined)	8.9µM*
COC(=O)c1ccc(COC(=O)C2=CN(C)S(=O)(=O)N=C2C)o1	4%
O=C(NCc1ccccc1)C1CCC(=O)N1C1CCN(C(=O)c2ccc(F)cc2F)CC1 (centres undefined)	-25%
CN1CC2(CCCN(C(=O)c3cn4cc(Cl)ccc4n3)C2)OC1=O (centres undefined)	8%
CCc1ccc(C(=O)N2CCC(c3nc(-c4ccc(S(=O)(=O)N5CCCC5)cc4)no3)CC2)cc1	-22%
CCCNC(=O)C1COC2(CCN(C(=O)c3ccccc3Cl)CC2)N1C(=O)c1ccc(OC)cc1 (centres undefined)	i
Cc1ccc(-c2nc3c(cnn3-c3ccccc3)c(=O)n2-c2cccc(Cl)c2)cc1	-7%
C#CCN(C)C(=O)[C@@H]1CCCN1C1(C(=O)NC)CCCCC1	-2%[44.1 µM]
COC[C@@H]1[C@H](C(=O)N2CCc3ccccc32)CCC(=O)N1C	17%
COCCC1(NC(=O)c2ccccc2)CCN(Cc2cn[nH]c2-c2cccs2)CC1	8.9µM*
O=C(CSC1=Nc2ccccc2C2=NC(CC(=O)NC3CCCCC3)C(=O)N12)Nc1ccc(F)cc1 (centres undefined)	56%
Cc1cc(C)c(NC(=O)CSc2nc(-c3ccc(F)cc3)nc3c2Cc2c(CO)cnc(C)c2O3)c(C)c1	11%
N#Cc1ccc(S(=O)(=O)N2CCC(C3CCNC3)CC2)cc1 (centres undefined)	6%
CN[C@H](C(=O)N[C@@H]1C=C(C(=O)N[C@H]2CCCNC2=O)C[C@@H](O)[C@@H]1O)C(C)C	17%[44.1 µM]
O=C(O)c1ccc(NCc2nc3c(n2Cc2ccccc2)C(=O)N(Cc2cccc(Cl)c2)CCN3)cc1	-1%

Compound activity deposited in PubChem BioAssay by National Center for Advancing Translational Sciences (NCATS).
